{
  "source": "the supplement of paper PMC8728848",
  "experiment_in_all_cases": "glycan array binding signal (z-score within array); higher = stronger binding",
  "conditions_in_all_cases": "glycan notation: IUPAC condensed, linker removed",
  "key": {"Fuc(a1-2)Gal(b1-3)GalNAc": {"target": "Fuc(a1-2)Gal(b1-3)GalNAc", "procedure,_shortened": "(§1)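 The binding signal is a Z-score computed within each array. Data were drawn from 3228 arrays in the Consortium for Functional Glycomics database, restricted to those with a known protein sequence. Scores were averaged over arrays of the same protein sequence at different concentrations or buffers, and over linkers, and negative values can be taken as non-binding.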"}, "[1]": {"target": "Fuc(a1-2)Gal(b1-4)GlcNAc(b1-6)GalNAc", "procedure,_shortened": "as §1"}, "[2]": {"target": "Fuc(a1-2)Gal(b1-4)[Fuc(a1-3)]GlcNAc(b1-3)GalNAc", "procedure,_shortened": "as §1"}, "Fuc(a1-2)[Gal(a1-3)]Gal": {"target": "Fuc(a1-2)[Gal(a1-3)]Gal", "procedure,_shortened": "as §1"}, "[3]": {"target": "Fuc(a1-2)[Gal(a1-3)]Gal(b1-3)GalNAc", "procedure,_shortened": "as §1"}, "[4]": {"target": "Fuc(a1-2)[Gal(a1-3)]Gal(b1-4)GlcNAc(b1-6)GalNAc", "procedure,_shortened": "as §1"}, "[5]": {"target": "Fuc(a1-2)[GalNAc(a1-3)]Gal(b1-3)GalNAc(a1-3)[Fuc(a1-2)]Gal(b1-4)GlcNAc", "procedure,_shortened": "as §1"}, "[6]": {"target": "Fuc(a1-2)[GalNAc(a1-3)]Gal(b1-4)Glc", "procedure,_shortened": "as §1"}, "[7]": {"target": "Fuc(a1-2)[GalNAc(a1-3)]Gal(b1-4)GlcNAc(b1-2)Man", "procedure,_shortened": "as §1"}, "[8]": {"target": "Fuc(a1-2)[GalNAc(a1-3)]Gal(b1-4)[Fuc(a1-3)]GlcNAc", "procedure,_shortened": "as §1"}, "[9]": {"target": "Fuc(a1-2)[GalNAc(a1-4)]Gal(b1-4)GlcNAc", "procedure,_shortened": "as §1"}, "[10]": {"target": "Fuc(a1-2)[GalNAc(b1-3)]Gal", "procedure,_shortened": "as §1"}, "[11]": {"target": "Fuc(a1-3)[Gal(b1-4)]GlcNAc(b1-2)Man(a1-6)[Gal(b1-4)GlcNAc(b1-2)Man(a1-3)]Man(b1-4)GlcNAc(b1-4)GlcNAc", "procedure,_shortened": "as §1"}, "[12]": {"target": "Gal(a1-3)Gal(b1-3)GlcNAc(b1-6)GalNAc", "procedure,_shortened": "as §1"}, "[13]": {"target": "Gal(a1-3)Gal(b1-3)[Fuc(a1-4)]GlcNAc(b1-2)Man(a1-3)[Gal(a1-3)Gal(b1-3)[Fuc(a1-4)]GlcNAc(b1-2)Man(a1-6)]Man(b1-4)GlcNAc(b1-4)GlcNAc", "procedure,_shortened": "as §1"}, "[14]": {"target": "Gal(a1-3)Gal(b1-4)GlcNAc(b1-2)Man(a1-3)[Gal(a1-3)Gal(b1-4)GlcNAc(b1-2)Man(a1-6)]Man(b1-4)GlcNAc(b1-4)GlcNAc", "procedure,_shortened": "as §1"}, "[15]": {"target": "Gal(a1-3)Gal(b1-4)GlcNAc(b1-6)GalNAc", "procedure,_shortened": "as §1"}, "[16]": {"target": "Gal(a1-4)Gal(b1-4)GlcNAc(b1-2)Man(a1-3)[Gal(a1-4)Gal(b1-4)GlcNAc(b1-2)Man(a1-6)]Man(b1-4)GlcNAc(b1-4)GlcNAc", "procedure,_shortened": "as §1"}, "[17]": {"target": "Gal(b1-3)GlcNAc(b1-6)GalNAc", "procedure,_shortened": "as §1"}, "Gal(b1-4)GlcNAc": {"target": "Gal(b1-4)GlcNAc", "procedure,_shortened": "as §1"}, "[18]": {"target": "Gal(b1-4)GlcNAc(b1-3)Gal(b1-4)Glc", "procedure,_shortened": "as §1"}, "[19]": {"target": "Gal(b1-4)GlcNAc(b1-3)Gal(b1-4)GlcNAc(b1-3)GalNAc", "procedure,_shortened": "as §1"}, "[20]": {"target": "Gal(b1-4)GlcNAc(b1-6)Gal(b1-4)GlcNAc(b1-6)GalNAc", "procedure,_shortened": "as §1"}, "[21]": {"target": "Gal(b1-4)GlcNAc(b1-6)GalNAc", "procedure,_shortened": "as §1"}, "GalNAc(b1-3)Gal": {"target": "GalNAc(b1-3)Gal", "procedure,_shortened": "as §1"}, "[22]": {"target": "GalNAc(b1-3)Gal(a1-6)Gal(b1-4)Glc", "procedure,_shortened": "as §1"}, "[23]": {"target": "GalNAc(b1-4)GlcNAc(b1-3)GalNAc(b1-4)GlcNAc", "procedure,_shortened": "as §1"}, "[24]": {"target": "GlcNAc(a1-4)Gal(b1-3)GlcNAc", "procedure,_shortened": "as §1"}, "[25]": {"target": "GlcNAc(b1-3)Gal(b1-4)GlcNAc(b1-3)Gal(b1-4)GlcNAc", "procedure,_shortened": "as §1"}, "[26]": {"target": "GlcNAc(b1-3)Gal(b1-4)GlcNAc(b1-3)GalNAc", "procedure,_shortened": "as §1"}, "[27]": {"target": "Man(a1-3)[Man(a1-6)]Man(b1-4)GlcNAc(b1-4)GlcNAc", "procedure,_shortened": "as §1"}, "Man(b1-4)GlcNAc": {"target": "Man(b1-4)GlcNAc", "procedure,_shortened": "as §1"}, "[28]": {"target": "Neu5Ac(a2-3)Gal(b1-3)GlcNAc(b1-3)GalNAc", "procedure,_shortened": "as §1"}, "[29]": {"target": "Neu5Ac(a2-3)Gal(b1-3)[GlcNAc(b1-6)]GalNAc", "procedure,_shortened": "as §1"}, "Neu5Ac(a2-3)Gal(b1-4)Glc": {"target": "Neu5Ac(a2-3)Gal(b1-4)Glc", "procedure,_shortened": "as §1"}, "[30]": {"target": "Neu5Ac(a2-3)Gal(b1-4)GlcNAc(b1-3)Gal(b1-3)GlcNAc", "procedure,_shortened": "as §1"}, "[31]": {"target": "Neu5Ac(a2-3)Gal(b1-4)GlcNAc(b1-6)GalNAc", "procedure,_shortened": "as §1"}, "[32]": {"target": "Neu5Ac(a2-3)Gal(b1-4)[Fuc(a1-3)]GlcNAc(b1-6)[Neu5Ac(a2-3)Gal(b1-3)]GalNAc", "procedure,_shortened": "as §1"}, "[33]": {"target": "Neu5Ac(a2-6)Gal(b1-3)GlcNAc(b1-3)[Gal(b1-4)GlcNAc(b1-6)]Gal(b1-4)Glc", "procedure,_shortened": "as §1"}, "[34]": {"target": "Neu5Ac(a2-6)Gal(b1-4)GlcNAc(b1-2)Man", "procedure,_shortened": "as §1"}, "[35]": {"target": "Neu5Ac(a2-8)Neu5Ac(a2-3)[GalNAc(b1-4)]Gal(b1-4)Glc", "procedure,_shortened": "as §1"}, "[36]": {"target": "Neu5Ac(b2-6)Gal(b1-4)GlcNAc", "procedure,_shortened": "as §1"}, "[37]": {"target": "Neu5Gc(a2-3)Gal(b1-3)GlcNAc", "procedure,_shortened": "as §1"}, "[38]": {"target": "Neu5Gc(a2-3)Gal(b1-4)GlcNAc", "procedure,_shortened": "as §1"}, "[39]": {"target": "Neu5Gc(a2-8)Neu5Ac(a2-3)Gal(b1-4)GlcNAc", "procedure,_shortened": "as §1"}},
  "note": "The full list was thinned out, with the strongest signals kept by preference.",
  "data": [
    {"binder": "MGL6A (Homo sapiens) (protein) MTRTYENFQYLENKVKVQGFKNGPLPLQSLLQRLCSGPCHLLLSLGLGLLLLVIICVVGFQNSKFQRDLVTLRTDFSNFTSNTVAEIQALTSQGSSLEETIASLKAEVEGFKQERQAVHSEMLLRVQQLVQDLKKLTCQVATLNNNGEEASTEGTCCPVNWVEHQDSCYWFSHSGMSWAEAEKYCQLKNAHLVVINSREEQNFVQKYLGSAYTWMGLSDPEGAWKWVDGTDYATGFQNWKPGQPDDWQGHGLGGGEDCAHFHPDGRWNDDVCQRPYHWVCEAGLGQTSQESH", "values": [
      {"measurement": "glycan array binding signal (z-score)", "setting": "Fuc(a1-2)Gal(b1-3)GalNAc", "value": -0.261},
      {"measurement": "glycan array binding signal (z-score)", "setting": "[1]", "value": 4.02},
      {"measurement": "glycan array binding signal (z-score)", "setting": "[2]", "value": -0.238},
      {"measurement": "glycan array binding signal (z-score)", "setting": "Fuc(a1-2)[Gal(a1-3)]Gal", "value": -0.261},
      {"measurement": "glycan array binding signal (z-score)", "setting": "[3]", "value": -0.249},
      {"measurement": "glycan array binding signal (z-score)", "setting": "[4]", "value": -0.27},
      {"measurement": "glycan array binding signal (z-score)", "setting": "[5]", "value": 0.966},
      {"measurement": "glycan array binding signal (z-score)", "setting": "[6]", "value": 0.534},
      {"measurement": "glycan array binding signal (z-score)", "setting": "[7]", "value": -0.017},
      {"measurement": "glycan array binding signal (z-score)", "setting": "[8]", "value": -0.22},
      {"measurement": "glycan array binding signal (z-score)", "setting": "[9]", "value": 4.68},
      {"measurement": "glycan array binding signal (z-score)", "setting": "[10]", "value": 4.73},
      {"measurement": "glycan array binding signal (z-score)", "setting": "[11]", "value": 1.06},
      {"measurement": "glycan array binding signal (z-score)", "setting": "[12]", "value": 4.29},
      {"measurement": "glycan array binding signal (z-score)", "setting": "[13]", "value": -0.221},
      {"measurement": "glycan array binding signal (z-score)", "setting": "[14]", "value": -0.225},
      {"measurement": "glycan array binding signal (z-score)", "setting": "[15]", "value": 4.16},
      {"measurement": "glycan array binding signal (z-score)", "setting": "[16]", "value": -0.244},
      {"measurement": "glycan array binding signal (z-score)", "setting": "[17]", "value": 3.91},
      {"measurement": "glycan array binding signal (z-score)", "setting": "Gal(b1-4)GlcNAc", "value": -0.075},
      {"measurement": "glycan array binding signal (z-score)", "setting": "[18]", "value": -0.284},
      {"measurement": "glycan array binding signal (z-score)", "setting": "[19]", "value": -0.303},
      {"measurement": "glycan array binding signal (z-score)", "setting": "[20]", "value": -0.256},
      {"measurement": "glycan array binding signal (z-score)", "setting": "[21]", "value": 4.67},
      {"measurement": "glycan array binding signal (z-score)", "setting": "GalNAc(b1-3)Gal", "value": 4.13},
      {"measurement": "glycan array binding signal (z-score)", "setting": "[22]", "value": 4.47},
      {"measurement": "glycan array binding signal (z-score)", "setting": "[23]", "value": 3.79},
      {"measurement": "glycan array binding signal (z-score)", "setting": "[24]", "value": -0.306},
      {"measurement": "glycan array binding signal (z-score)", "setting": "[25]", "value": 0.5},
      {"measurement": "glycan array binding signal (z-score)", "setting": "[26]", "value": -0.327},
      {"measurement": "glycan array binding signal (z-score)", "setting": "[27]", "value": -0.224},
      {"measurement": "glycan array binding signal (z-score)", "setting": "Man(b1-4)GlcNAc", "value": -0.258},
      {"measurement": "glycan array binding signal (z-score)", "setting": "[28]", "value": -0.273},
      {"measurement": "glycan array binding signal (z-score)", "setting": "[29]", "value": -1.57},
      {"measurement": "glycan array binding signal (z-score)", "setting": "Neu5Ac(a2-3)Gal(b1-4)Glc", "value": -0.45},
      {"measurement": "glycan array binding signal (z-score)", "setting": "[30]", "value": -0.277},
      {"measurement": "glycan array binding signal (z-score)", "setting": "[31]", "value": 3.89},
      {"measurement": "glycan array binding signal (z-score)", "setting": "[32]", "value": -0.153},
      {"measurement": "glycan array binding signal (z-score)", "setting": "[33]", "value": -0.259},
      {"measurement": "glycan array binding signal (z-score)", "setting": "[34]", "value": -0.302},
      {"measurement": "glycan array binding signal (z-score)", "setting": "[35]", "value": 2.18},
      {"measurement": "glycan array binding signal (z-score)", "setting": "[36]", "value": -0.277},
      {"measurement": "glycan array binding signal (z-score)", "setting": "[37]", "value": -0.256},
      {"measurement": "glycan array binding signal (z-score)", "setting": "[38]", "value": -0.228},
      {"measurement": "glycan array binding signal (z-score)", "setting": "[39]", "value": -0.273}
    ]}
  ]
}
